# Results published in the supplement of paper PMC8728848.
# The entries come from a sample that favours the strongest signals as a whole.
# B1: PpFlo1 (Pichia pastoris) (protein)
# chain: MGSSHHHHHHSSGLVPRGSHMQESGDGDISDSAYACDIDATRYDGFNATIYEFQPGDGRLTRDPVFMSTGYLNRTQLHSITGVTDPGFSIYTPGVPTTTLYGIPNVNWENLLLELKGYFRAEVSGDYGLSLRNIDDSAILFFGKETAFQCCNENSISNEASTDYSLFTIFRQEGDETTNLDSFTYTQYLEAGKYYPVRTFFVNIERHAVFNFTMTLPDGTELTDFHNYIYQFGALDEEQCQA
# What was measured:
# Experiment in all cases: glycan array binding signal (z-score within array); higher = stronger binding
# Conditions in all cases: glycan notation: IUPAC condensed, linker removed
# [1] = target: Fuc(a1-2)Gal(b1-3)GalNAc(b1-3)Gal
# Outline: (§1)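 Glycan array data came from 3228 arrays in the Consortium for Functional Glycomics database, and only arrays with an available protein sequence were kept. Glycan names were put into IUPAC-condensed notation, and columns mapping to the same glycan were averaged. The binding signal is a within-array Z-score, averaged across arrays of one protein sequence run at different concentrations or buffers and across linkers. A negative Z-score can be read as non-binding.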
# [2] = target: Fuc(a1-2)Gal(b1-4)Glc6S
# Outline: as §1
# [3] = target: Fuc(a1-2)Gal(b1-4)GlcNAc(b1-3)GalNAc
# Outline: as §1
# [4] = target: Fuc(a1-2)Gal(b1-4)[Fuc(a1-3)]GlcNAc(b1-2)Man(a1-3)[Fuc(a1-2)Gal(b1-4)[Fuc(a1-3)]GlcNAc(b1-2)Man(a1-6)]Man(b1-4)GlcNAc(b1-4)[Fuc(a1-6)]GlcNAc
# Outline: as §1
# [5] = target: Fuc(a1-2)Gal(b1-4)[Fuc(a1-3)]GlcNAc(b1-3)Gal(b1-4)[Fuc(a1-3)]GlcNAc(b1-3)Gal(b1-4)[Fuc(a1-3)]GlcNAc
# Outline: as §1
# [6] = target: Fuc(a1-2)Gal(b1-4)[Fuc(a1-3)]GlcNAc(b1-3)[Neu5Ac(a2-6)Gal(b1-4)GlcNAc(b1-6)]Gal(b1-4)Glc
# Outline: as §1
# [7] = target: Fuc(a1-2)[Gal(a1-3)]Gal(b1-4)GlcNAc(b1-6)GalNAc
# Outline: as §1
# [8] = target: Fuc(a1-2)[Gal(a1-3)]Gal(b1-4)[Fuc(a1-3)]GlcNAc(b1-3)GalNAc
# Outline: as §1
# [9] = target: Fuc(a1-2)[GalNAc(a1-3)]Gal(b1-3)GalNAc(b1-3)Gal(a1-4)Gal(b1-4)Glc
# Outline: as §1
# [10] = target: Fuc(a1-2)[GalNAc(a1-3)]Gal(b1-3)GlcNAc(b1-3)GalNAc
# Outline: as §1
# [11] = target: Fuc(a1-2)[GalNAc(a1-3)]Gal(b1-4)GlcNAc(b1-2)Man(a1-3)[Fuc(a1-2)[GalNAc(a1-3)]Gal(b1-4)GlcNAc(b1-2)Man(a1-6)]Man(b1-4)GlcNAc(b1-4)GlcNAc
# Outline: as §1
# [12] = target: Fuc(a1-2)[GalNAc(a1-3)]Gal(b1-4)[Fuc(a1-3)]GlcNAc(b1-3)GalNAc
# Outline: as §1
# [13] = target: Fuc(a1-3)[Gal(b1-4)]GlcNAc(b1-6)[Neu5Ac(a2-3)Gal(b1-3)]GalNAc
# Outline: as §1
# [14] = target: Gal(a1-4)Gal(b1-4)GlcNAc(b1-3)Gal(b1-4)Glc
# Outline: as §1
# [15] = target: Gal(b1-3)Gal
# Outline: as §1
# [16] = target: Gal(b1-3)GalNAc(a1-3)[Fuc(a1-2)]Gal(b1-4)Glc
# Outline: as §1
# [17] = target: Gal(b1-3)GalNAc(b1-4)Gal(b1-4)Glc
# Outline: as §1
# [18] = target: Gal(b1-3)GlcNAc(a1-3)Gal(b1-4)GlcNAc
# Outline: as §1
# [19] = target: Gal(b1-3)[Neu5Ac(a2-6)]GlcNAc(b1-4)Gal(b1-4)Glc
# Outline: as §1
# [20] = target: Gal(b1-4)GlcNAc(b1-2)Man(a1-3)[Gal(b1-4)GlcNAc(b1-2)Man(a1-6)]Man(b1-4)GlcNAc(b1-4)[Fuc(a1-6)]GlcNAc
# Outline: as §1
# [21] = target: Gal(b1-4)GlcNAc(b1-2)Man(a1-3)[Gal(b1-4)GlcNAc(b1-2)Man(a1-6)][Gal(b1-4)GlcNAc(b1-4)]Man(b1-4)GlcNAc(b1-4)[Fuc(a1-6)]GlcNAc
# Outline: as §1
# [22] = target: Gal(b1-4)GlcNAc(b1-2)Man(a1-3)[GlcNAc(b1-4)][Gal(b1-4)GlcNAc(b1-2)Man(a1-6)]Man(b1-4)GlcNAc(b1-4)GlcNAc
# Outline: as §1
# [23] = target: Gal(b1-4)GlcNAc(b1-2)Man(a1-3)[Man(a1-6)]Man(b1-4)GlcNAc(b1-4)GlcNAc
# Outline: as §1
# [24] = target: Gal(b1-4)GlcNAc(b1-2)[Gal(b1-4)GlcNAc(b1-4)]Man(a1-3)[GlcNAc(b1-4)][Gal(b1-4)GlcNAc(b1-2)Man(a1-6)]Man(b1-4)GlcNAc(b1-4)GlcNAc
# Outline: as §1
# [25] = target: Gal(b1-4)GlcNAc(b1-3)Gal(b1-4)GlcNAc(b1-3)[Gal(b1-4)GlcNAc(b1-3)Gal(b1-4)GlcNAc(b1-6)]GalNAc
# Outline: as §1
# [26] = target: Gal3S6S(b1-4)GlcNAc6S
# Outline: as §1
# [27] = target: Gal6S(b1-3)GlcNAc6S
# Outline: as §1
# [28] = target: Gal6S(b1-4)GlcNAc6S
# Outline: as §1
# [29] = target: GalNAc(a1-3)GalNAc(b1-3)Gal(a1-4)Gal(b1-4)Glc
# Outline: as §1
# [30] = target: GalNAc(b1-4)GlcNAc(b1-2)Man
# Outline: as §1
# [31] = target: GlcA3S(b1-3)Gal(b1-4)GlcNAc(b1-3)Gal(b1-4)Glc
# Outline: as §1
# [32] = target: GlcNAc(a1-4)Gal(b1-4)GlcNAc
# Outline: as §1
# [33] = target: GlcNAc(a1-4)Gal(b1-4)GlcNAc(b1-3)Gal(b1-4)GlcNAc(b1-3)Gal(b1-4)GlcNAc
# Outline: as §1
# [34] = target: GlcNAc(b1-2)[GlcNAc(b1-4)]Man(a1-3)[GlcNAc(b1-2)Man(a1-6)]Man(b1-4)GlcNAc(b1-4)GlcNAc
# Outline: as §1
# [35] = target: GlcNAc(b1-2)[GlcNAc(b1-6)]Man(a1-6)[GlcNAc(b1-2)Man(a1-3)]Man(b1-4)GlcNAc(b1-4)GlcNAc
# Outline: as §1
# [36] = target: GlcNAc(b1-2)[GlcNAc(b1-6)]Man(a1-6)[GlcNAc(b1-2)Man(a1-3)]Man(b1-4)GlcNAc(b1-4)[Fuc(a1-6)]GlcNAc
# Outline: as §1
# [37] = target: GlcNAc(b1-3)Gal(b1-4)GlcNAc(b1-3)Gal(b1-4)GlcNAc
# Outline: as §1
# [38] = target: GlcNAc(b1-3)Gal(b1-4)GlcNAc(b1-3)Gal(b1-4)GlcNAc(b1-2)Man(a1-3)[GlcNAc(b1-3)Gal(b1-4)GlcNAc(b1-3)Gal(b1-4)GlcNAc(b1-2)Man(a1-6)]Man(b1-4)GlcNAc(b1-4)GlcNAc
# Outline: as §1
# [39] = target: GlcNAc(b1-3)Gal(b1-4)GlcNAc(b1-3)Gal(b1-4)GlcNAc(b1-3)GalNAc
# Outline: as §1
# [40] = target: GlcNAc(b1-3)Gal(b1-4)GlcNAc(b1-3)[GlcNAc(b1-3)Gal(b1-4)GlcNAc(b1-3)]GalNAc
# Outline: as §1
# [41] = target: GlcNAc(b1-3)Man
# Outline: as §1
# [42] = target: GlcNAc(b1-6)Gal(b1-4)GlcNAc
# Outline: as §1
# [43] = target: GlcNAc(b1-6)GalNAc
# Outline: as §1
# [44] = target: Kdn(a2-3)Gal(b1-4)Glc
# Outline: as §1
# [45] = target: Man(a1-2)Man(a1-6)[Man(a1-3)]Man(a1-6)[Man(a1-2)Man(a1-2)Man(a1-3)]Man
# Outline: as §1
# [46] = target: Man(a1-3)[Man(a1-6)]Man
# Outline: as §1
# [47] = target: Neu5Ac(a2-3)Gal(b1-3)GalNAc
# Outline: as §1
# [48] = target: Neu5Ac(a2-3)Gal(b1-3)GlcNAc(b1-3)Gal(b1-3)GlcNAc
# Outline: as §1
# [49] = target: Neu5Ac(a2-3)Gal(b1-3)GlcNAc(b1-6)GalNAc
# Outline: as §1
# [50] = target: Neu5Ac(a2-3)Gal(b1-4)GlcNAc(b1-3)Gal
# Outline: as §1
# [51] = target: Neu5Ac(a2-3)Gal(b1-4)GlcNAc(b1-3)Gal(b1-3)GlcNAc
# Outline: as §1
# [52] = target: Neu5Ac(a2-3)Gal(b1-4)GlcNAc(b1-3)Gal(b1-4)GlcNAc(b1-3)[Neu5Ac(a2-3)Gal(b1-4)GlcNAc(b1-3)Gal(b1-4)GlcNAc(b1-6)]GalNAc
# Outline: as §1
# [53] = target: Neu5Ac(a2-6)Gal(b1-4)GlcNAc(b1-2)Man(a1-3)[Neu5Ac(a2-6)Gal(b1-4)GlcNAc(b1-2)Man(a1-6)]Man(b1-4)GlcNAc(b1-4)[Fuc(a1-6)]GlcNAc
# Outline: as §1
# [54] = target: Neu5Ac(a2-6)Gal(b1-4)GlcNAc(b1-2)Man(a1-6)[Man(a1-3)]Man(b1-4)GlcNAc(b1-4)GlcNAc
# Outline: as §1
# [55] = target: Neu5Ac(a2-6)Gal(b1-4)GlcNAc(b1-3)Gal(b1-4)GlcNAc(b1-3)GalNAc
# Outline: as §1
# [56] = target: Neu5Ac(a2-6)Gal(b1-4)GlcNAc(b1-3)Gal(b1-4)[Fuc(a1-3)]GlcNAc(b1-3)Gal(b1-4)[Fuc(a1-3)]GlcNAc
# Outline: as §1
# [57] = target: Neu5Ac(a2-6)Gal(b1-4)GlcNAc(b1-3)[Neu5Ac(a2-6)Gal(b1-4)GlcNAc(b1-6)]GalNAc
# Outline: as §1
# [58] = target: Neu5Ac(a2-6)Gal(b1-4)GlcNAc6S
# Outline: as §1
# [59] = target: Neu5Ac(a2-8)Neu5Ac
# Outline: as §1
# [60] = target: Neu5Ac(b2-6)Gal(b1-4)GlcNAc
# Outline: as §1
binder,measurement,setting,value
B1,glycan array binding signal (z-score),[1],-0.068
same,glycan array binding signal (z-score),[2],-0.627
same,glycan array binding signal (z-score),[3],9.01
same,glycan array binding signal (z-score),[4],0.805
same,glycan array binding signal (z-score),[5],0.218
same,glycan array binding signal (z-score),[6],-0.279
same,glycan array binding signal (z-score),[7],-0.228
same,glycan array binding signal (z-score),[8],1.04
same,glycan array binding signal (z-score),[9],-0.244
same,glycan array binding signal (z-score),[10],3.23
same,glycan array binding signal (z-score),[11],2.04
same,glycan array binding signal (z-score),[12],7.08
same,glycan array binding signal (z-score),[13],3.09
same,glycan array binding signal (z-score),[14],-0.25
same,glycan array binding signal (z-score),[15],0.345
same,glycan array binding signal (z-score),[16],-0.55
same,glycan array binding signal (z-score),[17],3.27
same,glycan array binding signal (z-score),[18],-0.388
same,glycan array binding signal (z-score),[19],0.298
same,glycan array binding signal (z-score),[20],-0.323
same,glycan array binding signal (z-score),[21],0.235
same,glycan array binding signal (z-score),[22],-0.214
same,glycan array binding signal (z-score),[23],1.6
same,glycan array binding signal (z-score),[24],-0.266
same,glycan array binding signal (z-score),[25],0.345
same,glycan array binding signal (z-score),[26],1.38
same,glycan array binding signal (z-score),[27],2.66
same,glycan array binding signal (z-score),[28],1.66
same,glycan array binding signal (z-score),[29],-0.647
same,glycan array binding signal (z-score),[30],-0.267
same,glycan array binding signal (z-score),[31],-0.4
same,glycan array binding signal (z-score),[32],0.008
same,glycan array binding signal (z-score),[33],0.046
same,glycan array binding signal (z-score),[34],-0.171
same,glycan array binding signal (z-score),[35],-0.18
same,glycan array binding signal (z-score),[36],0.03
same,glycan array binding signal (z-score),[37],0.551
same,glycan array binding signal (z-score),[38],0.609
same,glycan array binding signal (z-score),[39],-0.514
same,glycan array binding signal (z-score),[40],-0.39
same,glycan array binding signal (z-score),[41],1.9
same,glycan array binding signal (z-score),[42],-0.375
same,glycan array binding signal (z-score),[43],-0.373
same,glycan array binding signal (z-score),[44],-0.2
same,glycan array binding signal (z-score),[45],-0.565
same,glycan array binding signal (z-score),[46],-0.074
same,glycan array binding signal (z-score),[47],-0.261
same,glycan array binding signal (z-score),[48],-0.308
same,glycan array binding signal (z-score),[49],-0.067
same,glycan array binding signal (z-score),[50],-0.31
same,glycan array binding signal (z-score),[51],-0.004
same,glycan array binding signal (z-score),[52],0.078
same,glycan array binding signal (z-score),[53],0.148
same,glycan array binding signal (z-score),[54],-0.445
same,glycan array binding signal (z-score),[55],-0.424
same,glycan array binding signal (z-score),[56],0.701
same,glycan array binding signal (z-score),[57],0.261
same,glycan array binding signal (z-score),[58],2.26
same,glycan array binding signal (z-score),[59],0.146
same,glycan array binding signal (z-score),[60],0.76
